Test results from article PMC4336329 (PLoS ONE, 2015).
Hit rate of the full screen: of about 310,000 compounds, about 14,000 (4.5%) showed an effect of 50% or more. Effects have a minus sign here. This is one part of a sample in which strong results are shown more often than they occur.

molecular target: human ether-à-go-go-related gene (hERG) potassium channel (human, UniProt Q12809); assay: primary screen, population patch clamp on CHO cells stably expressing hERG; higher = less effect of the substance
Sequence (Q12809 whole entry, looked up): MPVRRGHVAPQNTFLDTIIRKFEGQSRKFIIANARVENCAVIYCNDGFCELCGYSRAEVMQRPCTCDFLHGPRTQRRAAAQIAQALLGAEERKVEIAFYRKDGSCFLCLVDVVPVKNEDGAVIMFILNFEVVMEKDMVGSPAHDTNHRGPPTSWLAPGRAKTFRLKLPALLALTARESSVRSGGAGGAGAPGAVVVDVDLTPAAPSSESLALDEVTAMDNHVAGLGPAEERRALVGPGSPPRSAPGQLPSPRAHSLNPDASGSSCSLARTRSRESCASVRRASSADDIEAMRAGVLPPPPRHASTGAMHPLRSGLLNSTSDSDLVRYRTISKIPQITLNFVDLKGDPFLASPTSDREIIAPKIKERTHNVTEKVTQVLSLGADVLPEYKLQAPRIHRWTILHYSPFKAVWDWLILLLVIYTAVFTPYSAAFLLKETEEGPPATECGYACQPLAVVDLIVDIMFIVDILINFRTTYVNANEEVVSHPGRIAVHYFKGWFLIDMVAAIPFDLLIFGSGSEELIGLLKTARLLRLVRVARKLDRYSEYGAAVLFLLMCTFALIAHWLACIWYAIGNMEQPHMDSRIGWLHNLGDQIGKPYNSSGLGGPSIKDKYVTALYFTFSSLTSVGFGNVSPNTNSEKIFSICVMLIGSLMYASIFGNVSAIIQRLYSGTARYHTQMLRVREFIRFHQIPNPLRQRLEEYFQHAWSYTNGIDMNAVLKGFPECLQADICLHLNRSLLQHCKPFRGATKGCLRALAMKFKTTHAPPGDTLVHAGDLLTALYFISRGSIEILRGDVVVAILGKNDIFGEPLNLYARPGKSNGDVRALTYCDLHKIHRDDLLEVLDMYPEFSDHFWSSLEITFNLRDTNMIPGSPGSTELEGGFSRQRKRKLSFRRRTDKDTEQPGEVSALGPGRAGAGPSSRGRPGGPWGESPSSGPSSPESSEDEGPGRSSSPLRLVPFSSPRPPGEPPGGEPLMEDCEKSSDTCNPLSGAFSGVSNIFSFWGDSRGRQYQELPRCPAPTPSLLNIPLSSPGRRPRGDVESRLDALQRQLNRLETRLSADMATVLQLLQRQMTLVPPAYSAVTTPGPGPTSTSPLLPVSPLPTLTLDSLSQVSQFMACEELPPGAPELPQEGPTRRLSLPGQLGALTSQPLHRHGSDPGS
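Also: peak tail current of the secondary pulse compared with the same well before compound.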

Compound | hERG current change (%, negative = inhibition) at 10uM
CCc1ccc(-c2nc(CN3CCC(C(=O)N4CCN(c5ccccn5)CC4)CC3)c(C)o2)cc1 | -68.5%
C=CCc1ccc(OCCn2cncn2)c(OC)c1 | 7.93%
Cc1ccc(C)c(C(=O)Nc2c(C(N)=O)oc3ccccc23)c1 | 5.52%
CC(C)(C)OC(=O)N1CCC(c2c(C(=O)N3CCN(C(=O)c4ccco4)CC3)cnn2-c2ccc(F)cc2)CC1 | -14.8%
COCCCNCCCCOc1ccc(Br)cc1Cl.O=C(O)C(=O)O | -67.1%
O=C(Cc1ccc(S(=O)(=O)N2CCCC2)s1)N1CCN(c2ccc(F)cc2)CC1 | -56.2%
COc1ccc(CCNCC(=O)Nc2ccc(C(=O)N3CCCCC3)cc2)cc1.O=C(O)C(=O)O | 4.75%
COc1cccc(CNC(=O)C2CCN(S(=O)(=O)c3ccccc3)CC2)c1 | -36%
COc1ccc(-c2ccc(/C=N/N3C(=O)C4C5C=CC(C6CC56)C4C3=O)o2)c([N+](=O)[O-])c1 (stereo not drawn) | -58.9%
Cc1cccn2c(=O)c3cc(C(=O)NCCc4ccccc4)c(=N)n(Cc4ccco4)c3nc12 | -74%
CC(=O)Nc1ccc(/C=C/C(=O)c2ccc3c(c2)OCCO3)cc1 | -0.901%
C=CCSc1nnc(NC(=O)CSc2nc3ccccc3[nH]2)s1 | 9.74%
Cc1cc(C)c2nc(N3CCC(C(=O)NCCCN4CCCC4=O)CC3)sc2c1 | -25.5%
CN(C)c1ccc(C=C2C(=O)NC(=O)NC2=O)cc1[N+](=O)[O-] | 30.8%
[Cl-].c1ccc(C[n+]2cccc3c4ccccc4ccc32)cc1 | -15%
OCC1(CCOc2ccccc2)CCN(Cc2ccccc2OC(F)F)CC1 | -72.5%
O=S(=O)(c1ccc(Oc2ncnc3scc(-c4ccccc4)c23)cc1)N1CCOCC1 | -0.503%
CC(=O)N1CCN(Cc2nc3cc(NC(=O)c4cccs4)ccc3n2C)CC1 | 13.8%
O=C(NN=C(c1ccccc1)c1ccccc1)C(CCl)C1CCCCC1 (stereo not drawn) | -2.74%
CC(=O)c1ccc(N2CCN(C(=O)CCS(=O)(=O)c3ccc(C)cc3)CC2)cc1 | -41%
CC(=O)c1ccc(N(CC(=O)NC2CCCC2)C(=O)c2csnn2)cc1 | 13.8%
Cc1ccccc1NC(=O)CN1C(=O)NC(C)(c2ccc3c(c2)OCO3)C1=O (stereo not drawn) | 9.53%
O=c1c2cn[nH]c2[nH]c(=S)n1-c1ccccc1F | 24.8%
CC(=O)Oc1ccc(/C=N/NC(=O)c2ccc(N(C)S(=O)(=O)c3ccccc3)cc2)cc1 | 12.8%
COc1ccc(CNC2CCCc3ccccc32)cc1OC.O=C(O)C(=O)O (stereo not drawn) | -25.3%
Cc1ccc(C(C)C)c(OCCOCCN2CCNCC2)c1.O=C(O)C(=O)O | -3.95%

Compound | hERG current change (%, negative = inhibition) at 10uM
Cc1ccc2nc(N3CC(C)OC(C)C3)nc(-c3ccccc3)c2c1 (stereo not drawn) | 5.88%
CC(C)c1ccc(C(=O)NCCCN(C)C)cc1 | -17.1%
O=C(COC(=O)c1cc(=O)[nH]c2ccccc12)Nc1ccc(Cl)cn1 | 6.92%
Cc1noc(C)c1CSCC(=O)N1CCN(c2ccc(F)cc2)CC1 | -38.1%
Cc1oc(-c2ccc(Cl)cc2)nc1CN1CCC(C(=O)NCc2cccs2)CC1 | -61.5%
N#Cc1c(F)cccc1N1CCN(Cc2ccc3c(c2)OCO3)CC1 | -81.3%
COc1ccc2cc(C(=O)C3CCCN(C(=O)CCc4ccccn4)C3)ccc2c1 (stereo not drawn) | -45.2%
CN1CCN(C2=NC(=O)/C(=C/c3ccccc3OS(=O)(=O)c3ccccc3)S2)CC1 | -76.1%
CC1CCc2ccccc2N1C(=N)N(C)C.Cl (stereo not drawn) | 3.44%
Cc1ccc(-n2c(C)nc3ccccc3c2=O)cc1C | -52.2%
Cc1cccc(-n2cnc3cc(C(=O)N4CCc5ccccc54)ccc32)c1 | -61.5%
Cc1cc(C(=O)N/N=C/c2ccc(Cl)c([N+](=O)[O-])c2)c(C)n1-c1ccc(F)cc1 | -2.41%
COc1ccc(C2c3ccc4ccccc4c3Oc3ncn(CCO)c(=N)c32)cc1OC (stereo not drawn) | -45.7%
CSc1ccccc1NS(=O)(=O)c1cccc2nonc12 | 1.51%
CCCc1cc(=O)[nH]c(SCC(=O)Nc2c(C)cccc2C)n1 | 6.31%
CCN(CC(=O)NCCCN1CCOCC1)S(=O)(=O)c1cc(Cl)ccc1Cl | 6.16%
O=C(CN1CCN(Cc2ccc3c(c2)OCO3)CC1)NCC(F)(F)F | 5.34%
COc1ccc(OC)c(-n2cc3c(=O)n(C)c(=O)n(C)c3c2)c1 | -8.58%
CCOC(=O)Cn1c(S(=O)(=O)Cc2ccccc2Cl)nc(-c2ccccc2)c1-c1ccccc1 | -6.2%
COc1ccc(C2C(C(=O)OCC3CCCO3)=C(C)NC3=C2C(=O)CC(c2ccco2)C3)cc1O (stereo not drawn) | 5.72%
COc1cccc(NC(=S)NCCCN2CCOCC2)c1 | 16.7%
COC(=O)C1CCN(C(=O)COC(=O)c2ccc(=O)n(Cc3ccccc3)n2)CC1 | -4.78%
COc1ccc(NP(=O)(Nc2ccc(OC)cc2)Oc2ccccc2)cc1 | -13.9%
COc1ccc(C(=O)CNc2ccccc2CO)cc1 | 22.8%
CN(C)c1ccc(P(=O)(COc2ccc([N+](=O)[O-])cc2)c2ccc(N(C)C)cc2)cc1 | -41.9%
